From PubChem BioAssay (Tox21) come the findings set out here.

Molecules are shown by their SMILES. Where “and” joins values, the source holds several entries; their conditions need not be identical. Equal values may be shown once. Results filed as inconclusive are left out. Where a structure was tested more than once in an assay, its records may differ in their call. Calls of active or inactive are those of the source. Unless noted, the call rests on the fitted dose curve.

The nature of assay [1]: Nuclear factor erythroid 2-related factor 2/antioxidant responsive element (Nrf2/ARE) small molecule agonists: qHTS cell viability counter screen in human keratinocytes (AID 1919968; active means well fitted curve in the direction sought with a large enough effect in the repeat runs; an effect the other way counts as inactive or inconclusive; further: nearly all actives have a fitted effect of over 55% in size; further: potency means the concentration at half of the fitted maximal effect). The essentials:
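Seed 1,500 KeratinoSens cells per well, then incubate 5 h at 37 C/5% CO2. Add compounds in DMSO and incubate 23 h. Add CellTiter-Fluor, wait 1 h and read fluorescence.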
A general note: In qHTS, concentration-response curves come from the screen itself.

A short description of assay [2]: Nuclear factor erythroid 2-related factor 2/antioxidant responsive element (Nrf2/ARE) small molecule agonists: luciferase reporter gene qHTS assay in human keratinocytes (AID 1919969). Further: nearly all actives have a fitted effect of over 35% in size. Further: potency means the concentration at half of the fitted maximal effect. A general note: In a reporter assay the amount or activity of a reporter protein is the signal.
For assay [3], the target named is Gonadotropin-releasing hormone receptor (Homo sapiens) (UniProt P30968). The assay can be described thus: Human gonadotropin-releasing hormone receptor (GnRHR) small molecule agonists, calcium flux assay in GnRHR-HEK293 cells (AID 1920063). Further: nearly all actives have a fitted effect of over 35% in size. The gist of the method:
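Cells: HEK293 stably expressing human GnRHR. Steps: overnight (18 h) culture, 1 h calcium dye loading at 37 C, compound addition, kinetic fluorescence read at 480/540 nm. Each compound tested at 15 concentrations in triplicate.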
(In general: Calcium assays in cells follow changes in intracellular calcium, usually with a dye or a luminescent sensor.)

Assay [4] has as its target KiSS-1 receptor (Homo sapiens) (UniProt Q969F8). Nature of the assay: Human kisspeptin (KISS1R) small molecule agonists, calcium flux assay in KISS1R-HEK293 cells (AID 1920064; active means well fitted curve in the direction sought with a large enough effect in the repeat runs; an effect the other way counts as inactive or inconclusive). The essentials:
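Cells plated and incubated 18 h; dye added, 1 h at 37 C; compounds in DMSO pinned in; signal read at 480/540 nm every second for 3 min. Each compound tested at 15 concentrations in triplicate.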

Assay [5] is described as follows: G protein-coupled receptor (GPCR) small molecule agonists, calcium flux assay: HEK293 wild type cell line counter screen (AID 1920065). The essentials: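 Counter-screen of the Tox21 10K library for non-specific calcium release: dye-loaded cells received compounds in DMSO and were monitored by kinetic fluorescence (480/540 nm, 3 min). Fifteen concentrations, run in triplicate.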

Assay [6] can be described thus: cAMP Responsive Elements (CRE) small molecule agonists, cell-based qHTS assay (AID 1963590). The gist of the method:
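Agonist mode qHTS in CRE-bla HEK 293T cells: compounds dosed from DMSO for 3 h at 37 C/5% CO2, followed by LiveBLAzer B/G FRET substrate for 2 h at room temperature.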

Assay [7] is described as follows: cAMP Responsive Elements (CRE) small molecule antagonists, cell-based qHTS assay (AID 1963591; active means well fitted inhibition curve with a large enough effect in the signal ratio in the repeat runs, not every such curve was filed as active; the % refers to the signal ratio). The gist of the method: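 Antagonist mode: test compounds are co-incubated with the adenylyl cyclase activator NKH477 (0.25 uM final) on CRE-bla HEK293T cells for 3 h at 37 °C, followed by LiveBLAzer substrate loading.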
Assay [8] deals with Beta-2 adrenergic receptor (Homo sapiens) (UniProt P07550). The assay can be described thus: Adrenergic beta2 receptor (ADRB2) small molecule antagonists, cell-based qHTS assay (AID 1963592). Further: series mostly up to about 92 µM; nearly all actives have a fitted effect of over 50% in size. The gist of the method: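 Cells (CHO, stable ADRB2 overexpression) incubated 18-20hr at 37C; compounds added from DMSO; agonist mix (1nM isoproterenol, 100uM IBMX, 25uM Ro-20-1724) added; 0.5hr RT; d2-cAMP and anti-cAMP-cryptate added; 1hr RT; 665/615 nm read.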
Beta-2 adrenergic receptor (Homo sapiens), sequence (P07550 whole entry, looked up): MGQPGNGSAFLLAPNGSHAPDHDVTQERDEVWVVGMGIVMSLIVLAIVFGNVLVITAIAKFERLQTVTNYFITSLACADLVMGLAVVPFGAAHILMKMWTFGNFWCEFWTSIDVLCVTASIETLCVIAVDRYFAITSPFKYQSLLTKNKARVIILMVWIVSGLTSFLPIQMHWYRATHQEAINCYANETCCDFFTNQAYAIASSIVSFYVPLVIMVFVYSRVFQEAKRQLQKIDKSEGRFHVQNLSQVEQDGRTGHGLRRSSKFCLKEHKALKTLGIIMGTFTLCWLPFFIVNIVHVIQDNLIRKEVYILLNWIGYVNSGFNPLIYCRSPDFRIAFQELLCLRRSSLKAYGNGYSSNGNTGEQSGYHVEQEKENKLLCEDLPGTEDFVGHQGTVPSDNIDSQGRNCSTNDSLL

The target in assay [9] is D(2) dopamine receptor (Homo sapiens) (UniProt P14416). The assay can be described thus: Dopamine D2 receptor (DRD2) small molecule agonists, cell-based qHTS assay (AID 1963594). Further: nearly all actives have a fitted effect of over 35% in size. Further: potency means the concentration at half of the fitted maximal effect. The gist of the method: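 HEK293 cells stably expressing DRD2 were cultured 24 h at 37 C, then given Ro20-1724 (0.1 mM final) and compounds for 10 min at room temperature. NKH477 (200nM) was then added for 30 min. cAMP was read by HTRF.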
D(2) dopamine receptor (Homo sapiens), sequence (P14416 whole entry, looked up): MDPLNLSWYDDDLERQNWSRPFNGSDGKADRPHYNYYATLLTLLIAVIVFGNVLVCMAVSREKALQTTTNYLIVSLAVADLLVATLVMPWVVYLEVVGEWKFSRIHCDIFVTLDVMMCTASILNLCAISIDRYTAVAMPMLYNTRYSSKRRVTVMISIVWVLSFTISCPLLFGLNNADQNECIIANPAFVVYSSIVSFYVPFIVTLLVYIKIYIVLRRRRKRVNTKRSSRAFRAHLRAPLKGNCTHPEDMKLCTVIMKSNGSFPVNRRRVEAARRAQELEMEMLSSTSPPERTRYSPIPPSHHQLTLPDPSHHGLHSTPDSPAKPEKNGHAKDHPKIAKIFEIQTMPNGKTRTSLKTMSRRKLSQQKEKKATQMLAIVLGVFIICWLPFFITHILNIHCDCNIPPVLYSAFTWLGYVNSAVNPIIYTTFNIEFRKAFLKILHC

Assay [10] is described as follows: p53 small molecule agonists, cell-based qHTS assay with human liver microsomes (AID 1963577). The gist of the method: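 In this qHTS, p53 response-element beta-lactamase cells receive test compound together with a microsome/NADPH activating system (0.5 mg/mL final each) and are incubated 16 h at 37 C before LiveBLAzer fluorescence detection.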
Assay [11] can be described thus: p53 small molecule agonists, cell-based qHTS assay with rat liver microsomes (AID 1963578). The gist of the method: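 Agonist mode in p53RE-bla reporter cells, with compounds co-incubated 16 h at 37 C alongside 0.5 mg/mL rat liver microsomes and 0.5 mg/mL NADPH (final), followed by a 2 h LiveBLAzer detection step.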
The nature of assay [12]: p53 small molecule agonists, cell-based qHTS assay with human liver microsomes: qHTS cell viability counter screen (AID 1963579). Further: nearly all actives have a fitted effect of over 45% in size. The gist of the method:
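Metabolically activated exposure: compounds, human liver microsomes and NADPH (0.5 mg/mL final apiece) were added to p53RE-bla cells seeded 5 h earlier, left 16 h at 37 C, and then assessed for viability by CellTiter-Glo luminescence.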

A short description of assay [13]: p53 small molecule agonists, cell-based qHTS assay with rat liver microsomes: qHTS cell viability counter screen (AID 1963580). Further: nearly all actives have a fitted effect of over 45% in size. The essentials: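 In HCT-116 cells carrying a p53 response element-bla reporter, compounds were metabolically activated in situ by rat liver microsomes with NADPH over 16 h. Cell ATP content then served as the cytotoxicity measure.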
Assay [14] is described as follows: p53 small molecule agonists, cell-based qHTS assay: qHTS cell viability counter screen (AID 1963581). Further: nearly all actives have a fitted effect of over 45% in size. The essentials:
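Cells: HCT-116 with p53 response element-driven beta-lactamase. Treatment: 16 h, 37 C, compounds in DMSO. Read: CellTiter-Glo luminescence after 30 min RT.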

For assay [15], the target named is 5-hydroxytryptamine receptor 2A (Homo sapiens) (UniProt P28223). Nature of the assay: 5-hydroxytryptamine receptor 2A (HTR2A) small molecule antagonists, cell-based qHTS assay (AID 1963586). Further: nearly all actives have a fitted effect of over 45% in size. Further: potency means the concentration at half of the fitted maximal effect. The gist of the method: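 Antagonist-mode intracellular calcium assay: DOI (4 nM) added after 5 min compound pre-incubation at room temperature to dye-loaded HTR2A-CHO cells. Fluorescence followed for 3 min, sampled every second.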
5-hydroxytryptamine receptor 2A (Homo sapiens), sequence (P28223 whole entry, looked up): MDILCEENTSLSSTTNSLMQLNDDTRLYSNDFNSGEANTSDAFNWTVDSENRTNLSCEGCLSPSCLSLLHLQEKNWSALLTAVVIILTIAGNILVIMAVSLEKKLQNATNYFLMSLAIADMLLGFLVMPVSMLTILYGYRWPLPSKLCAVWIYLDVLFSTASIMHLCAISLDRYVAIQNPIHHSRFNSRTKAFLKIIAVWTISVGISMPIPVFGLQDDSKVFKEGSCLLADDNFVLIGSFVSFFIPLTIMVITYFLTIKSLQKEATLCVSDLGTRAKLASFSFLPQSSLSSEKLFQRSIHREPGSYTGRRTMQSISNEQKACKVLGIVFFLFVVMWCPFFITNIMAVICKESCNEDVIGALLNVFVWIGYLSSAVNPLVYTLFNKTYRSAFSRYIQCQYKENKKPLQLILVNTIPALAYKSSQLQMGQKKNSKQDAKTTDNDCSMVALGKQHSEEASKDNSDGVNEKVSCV

Assay [16] shares this target. The assay can be described thus: 5-hydroxytryptamine receptor 2A (HTR2A) small molecule agonists, cell-based qHTS assay (AID 1963587). Further: nearly all actives have a fitted effect of over 30% in size. The essentials: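 HTR2A-CHO cells, plated 18 h at 37 C/5% CO2, dye-loaded 1 h at 37 C; compounds in DMSO added by pin tool (agonist mode). Intracellular calcium flux read as kinetic fluorescence on FDSS over 2 min at 1 s intervals.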

Assay [17] addresses Muscarinic acetylcholine receptor M1 (Homo sapiens) (UniProt P11229). Nature of the assay: Cholinergic receptor muscarinic 1 (CHRM1) small molecule antagonists, cell-based qHTS assay (AID 1963588). Further: nearly all actives have a fitted effect of over 40% in size. The essentials:
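CHRM1-CHO calcium-flux assay, antagonist mode. Cells were seeded 18 h, dye-loaded 1 h at 37 C and given compound for 5 min at RT, then acetylcholine was added at 50nM. FDSS fluorescence was read 3 min; 15 concentrations, three runs.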

The target is the same in assay [18]. The assay can be described thus: Cholinergic receptor muscarinic 1 (CHRM1) small molecule agonists, cell-based qHTS assay (AID 1963589). Further: nearly all actives have a fitted effect of over 35% in size. The essentials:
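Agonist-mode qHTS in CHO cells stably carrying human muscarinic M1. Intracellular calcium is tracked by fluorescence every second after compound transfer; each compound runs at 15 concentrations in three independent runs.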

Assay [19] addresses Beta-2 adrenergic receptor (Homo sapiens) (UniProt P07550). The assay can be described thus: Adrenergic beta2 receptor (ADRB2) small molecule agonists, cell-based qHTS assay (AID 1963593).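 Further: CHO cells stably overexpressing human ADRB2.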 The gist of the method:
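CHO cells stably over-expressing ADRB2 were plated overnight at 37C, then dosed with compounds plus a stimulation mix containing 100uM IBMX and 25uM Ro-20-1724 for 0.5hr at room temperature. cAMP was measured by HTRF competition, 1hr.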

Assay [20] concerns the target D(2) dopamine receptor (Homo sapiens) (UniProt P14416). Nature of the assay: Dopamine D2 receptor (DRD2) small molecule antagonists, cell-based qHTS assay (AID 1963595; active means well fitted inhibition curve with a large enough effect in the signal ratio in the repeat runs, with a control signal flat; the % refers to the signal ratio). The gist of the method: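 Antagonism was scored as restored cAMP in HEK293-DRD2 cells. These cells were stimulated with 200 nM NKH477 and 12 nM quinpirole for 30 min at room temperature, in the presence of 0.1 mM Ro20-1724.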
On the % scale 0 is the no-effect control and ±100 the full control effect.

Muscarinic acetylcholine receptor M1 (Homo sapiens), sequence (P11229 whole entry, looked up): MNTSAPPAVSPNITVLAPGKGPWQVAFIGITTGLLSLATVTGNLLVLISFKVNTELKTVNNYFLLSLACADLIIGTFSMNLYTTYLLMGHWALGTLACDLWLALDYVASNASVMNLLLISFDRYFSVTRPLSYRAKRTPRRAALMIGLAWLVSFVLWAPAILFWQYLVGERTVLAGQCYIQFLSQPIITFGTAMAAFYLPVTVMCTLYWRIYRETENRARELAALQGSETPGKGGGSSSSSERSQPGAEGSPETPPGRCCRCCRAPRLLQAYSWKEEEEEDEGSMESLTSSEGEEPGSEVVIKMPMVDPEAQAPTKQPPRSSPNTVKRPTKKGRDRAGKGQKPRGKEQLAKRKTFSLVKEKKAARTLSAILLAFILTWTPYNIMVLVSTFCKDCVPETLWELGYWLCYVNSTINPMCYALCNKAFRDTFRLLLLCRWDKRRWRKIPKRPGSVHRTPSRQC
KiSS-1 receptor (Homo sapiens), sequence (Q969F8 whole entry, looked up): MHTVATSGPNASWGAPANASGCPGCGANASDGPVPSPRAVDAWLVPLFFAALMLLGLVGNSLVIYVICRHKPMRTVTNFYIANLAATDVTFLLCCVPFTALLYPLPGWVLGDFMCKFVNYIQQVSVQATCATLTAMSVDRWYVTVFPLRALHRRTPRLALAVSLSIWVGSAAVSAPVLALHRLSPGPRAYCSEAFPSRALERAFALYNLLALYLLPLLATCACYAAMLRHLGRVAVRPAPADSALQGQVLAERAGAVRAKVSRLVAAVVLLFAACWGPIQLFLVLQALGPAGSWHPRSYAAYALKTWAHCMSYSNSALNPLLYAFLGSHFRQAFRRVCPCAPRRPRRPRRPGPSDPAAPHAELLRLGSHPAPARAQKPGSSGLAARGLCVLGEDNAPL
Gonadotropin-releasing hormone receptor (Homo sapiens), sequence (P30968 whole entry, looked up): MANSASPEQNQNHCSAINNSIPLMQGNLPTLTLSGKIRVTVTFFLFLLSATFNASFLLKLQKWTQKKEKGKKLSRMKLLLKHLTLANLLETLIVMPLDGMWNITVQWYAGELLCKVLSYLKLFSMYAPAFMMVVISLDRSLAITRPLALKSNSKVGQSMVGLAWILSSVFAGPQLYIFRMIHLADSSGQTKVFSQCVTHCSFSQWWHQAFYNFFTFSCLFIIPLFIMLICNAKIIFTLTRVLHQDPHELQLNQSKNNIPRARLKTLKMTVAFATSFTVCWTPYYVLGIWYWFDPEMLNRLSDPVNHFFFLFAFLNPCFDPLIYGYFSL

With `CN/C(=C\[N+](=O)[O-])NCCSCc1ccc(CN(C)C)o1`, the Potency result in assay [1], in assay [2], in assay [3], in assay [4], in [5] and in assay [6] was “inactive” in each case. Further, the Potency entry in [7] and in assay [8] was “inactive” each time. In addition, in assay [9], the Potency result is “inactive and 17.4 µM (active)”.
On to `CCc1ccc(C)nc1`, for which the Potency entry in assay [1], in assay [2], in [3], in assay [5], in assay [10] and in assay [11] was “inactive” in each case. The Potency result in assay [12], in assay [13], in assay [14], in assay [15], in [16] and in assay [17] was “inactive” each time. In addition, the Potency entry in [18], in assay [6], in assay [7], in assay [8], in assay [19] and in assay [9] was “inactive” throughout. Besides, the Potency result in assay [20] was “inactive”.
As for `CC(=O)N(c1onc(C)c1C)S(=O)(=O)c1ccc(N)cc1`, the Potency result in assay [1], in [2], in assay [3], in [5], in [10] and in assay [11] was “inactive” in each case. Further, the Potency entry in assay [12], in assay [13], in [14], in assay [15], in assay [16] and in assay [17] was “inactive” in each case. Besides, the Potency result in assay [18], in assay [6], in [7], in assay [8], in assay [19] and in [9] was “inactive” in each case. The Potency entry in assay [20] is “inactive”.
Consider `CCN(CC)c1ccc(C(=O)c2ccccc2C(=O)O)c(O)c1`, for which the Potency entry in [1], in [2], in assay [3], in assay [4], in assay [12] and in assay [13] was “inactive” throughout. Moreover, the Potency result in [15], in [16], in assay [17], in [18], in [8] and in [9] was “inactive” throughout. Besides, in assay [20], the Potency result was “inactive”.
For the compound `O=C(Nc1ccc([N+](=O)[O-])cc1Cl)c1cc(Cl)ccc1O`, the Potency was 1.93 µM (active) and 291 nM (active) in assay [1]; 34.4 µM (active) and 41.1 nM (active) in assay [2]. The Potency entry in assay [3], in assay [4], in assay [10], in assay [11], in [12] and in [13] was “inactive” throughout. Moreover, the Potency result in [15], in assay [18], in assay [9] and in assay [20] was “inactive” in each case. Further, the activity, negative = inhibition in [17] was -9.19% [at 12.6 µM] (inactive). Also, in assay [8], the activity change, negative = inhibition is -7.38% [at 19 µM] (inactive).
As to `CN(C)c1ccc(Cc2ccc(N(C)C)cc2)cc1`, the Potency result in assay [1], in assay [3], in [5], in assay [10], in assay [11] and in assay [12] was “inactive” each time. The Potency result in assay [13], in [14], in assay [16], in assay [17], in assay [18] and in assay [6] was “inactive” each time. The Potency entry in assay [7], in [8], in assay [19], in assay [9] and in [20] was “inactive” throughout. Also, the Potency entry in [2] is “inactive and 34.4 µM (active)”; in assay [15], 4.23 µM (active).
As for `CC1CNCC(C)O1` (centres undefined), the Potency result in [1], in assay [2], in assay [3], in assay [5], in assay [10] and in assay [11] was “inactive” in each case. Moreover, the Potency entry in assay [12], in assay [13], in assay [14], in assay [15], in assay [16] and in assay [17] was “inactive” in each case. Also, the Potency entry in assay [18], in [6], in assay [7], in assay [8], in [19] and in assay [9] was “inactive” in each case. In [20], the Potency entry is “inactive”.
In the case of `CC(=O)c1ccccc1N`, the Potency result in assay [1], in assay [2], in assay [3], in assay [5], in assay [10] and in assay [11] was “inactive” each time. Moreover, the Potency result in [12], in assay [13], in assay [14], in assay [15], in assay [16] and in assay [17] was “inactive” in each case. Moreover, the Potency entry in assay [18], in assay [6], in assay [7], in assay [8] and in [9] was “inactive” throughout.
